The values that follow come from paper PMC12820563, “FoxP3 forms a head-to-head dimer in vivo and stabilizes its multimerization on adjacent microsatellites”.

Whole data set: some 16,000 sequences, median “rpm ratio (pull-down/input)” near 0.94, cut for the highest 2% near 1.7. Shown is part of a subset that was picked to be rich in the highest values.

In this assay the target is T1, MBP-FoxP1dN (Mus musculus, UniProt P58462 326-579).
T1 sequence: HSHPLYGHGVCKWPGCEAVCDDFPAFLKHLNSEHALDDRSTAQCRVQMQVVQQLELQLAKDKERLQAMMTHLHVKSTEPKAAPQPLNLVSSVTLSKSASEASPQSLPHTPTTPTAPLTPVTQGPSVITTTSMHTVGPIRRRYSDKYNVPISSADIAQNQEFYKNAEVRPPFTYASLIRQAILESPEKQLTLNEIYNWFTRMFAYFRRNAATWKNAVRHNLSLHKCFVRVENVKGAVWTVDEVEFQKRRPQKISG
The assay can be described thus: PD-seq (MBP pull-down with sequencing); 20 mM Tris-HCl pH 7.5, 100 mM NaCl, 1.5 mM MgCl2, 0.4 uM protein, 0.1 uM dsDNA library, 30 min, room temperature, amylose pull-down; high values mean tight binding. Conditions: protein: recombinant; tags: His6-MBP; chain copies: 2; dsDNA, one strand shown. Summed up: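 Binding is reads-per-million enrichment of pull-down over input, with replicates pooled. It comes from 30 min room-temperature incubation in Tris pH 7.5 buffer with NaCl and MgCl2 of 0.4 µM His6-MBP-tagged, N-terminally truncated mouse FoxP3 or FoxP1 fragment from E. coli with 0.1 µM Klenow-filled degenerate double-stranded DNA library, followed by amylose resin capture, three washes and Illumina sequencing of the released DNA.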
With “GATGATTGTTCTCCCAGCTGATGAATTAGTCTGGTCGAGTAAACAAATTTTCCTAATCTTTCTGTTCAAGCGCCATCTAC”, the binding signal was 0.822 RPM ratio (pull-down/input).
As to “GATGATTGTTCTCCCAGCTGATGAATTATATCTATCGAGTAAACAAATTTTCCTAATCTTTCTGTTCAAGCGCCATCTAC”, the binding signal was 0.985 RPM ratio (pull-down/input).
On to “GATGATTGTTCTCCCAGCTGATGAATTGCCAATGTCGAGTAAACAAATTTTCCTAATCTTTCTGTTCAAGCGCCATCTAC”, for which the binding signal is 0.943 RPM ratio (pull-down/input).
Consider “GATGATTGTTCTCCCAGCTGATGAATTATCGGCTTCGAGTAAACAAATTTTCCTAATCTTTCTGTTCAAGCGCCATCTAC”, for which the binding signal is 0.859 RPM ratio (pull-down/input).
In the case of “GATGATTGTTCTCCCAGCTGATGAATTTGCATCTTCGAGTAAACAAATTTTCCTAATCTTTCTGTTCAAGCGCCATCTAC” it was 1.89 RPM ratio (pull-down/input).
Consider “GATGATTGTTCTCCCAGCTGATGAATTGCGCCCCTCGAGTAAACAAATTTTCCTAATCTTTCTGTTCAAGCGCCATCTAC”, for which the binding signal was 0.966 RPM ratio (pull-down/input).
Turning to “GATGATTGTTCTCCCAGCTGATGAATTTCTTGATTCGAGTAAACAAATTTTCCTAATCTTTCTGTTCAAGCGCCATCTAC”, the binding signal was 1.01 RPM ratio (pull-down/input).
For the sequence “GATGATTGTTCTCCCAGCTGATGAATTTGATATTTCGAGTAAACAAATTTTCCTAATCTTTCTGTTCAAGCGCCATCTAC”, the binding signal is 1.13 RPM ratio (pull-down/input).
Regarding “GATGATTGTTCTCCCAGCTGATGAATTTTATTAGTCGAGTAAACAAATTTTCCTAATCTTTCTGTTCAAGCGCCATCTAC”, the binding signal was 1.28 RPM ratio (pull-down/input).
On to “GATGATTGTTCTCCCAGCTGATGAATTGCGTACCTCGAGTAAACAAATTTTCCTAATCTTTCTGTTCAAGCGCCATCTAC”, for which the binding signal was 1.09 RPM ratio (pull-down/input).
As for “GATGATTGTTCTCCCAGCTGATGAATTATGTAAATCGAGTAAACAAATTTTCCTAATCTTTCTGTTCAAGCGCCATCTAC”, the binding signal was 1.47 RPM ratio (pull-down/input).
“GATGATTGTTCTCCCAGCTGATGAATTGCCTAGTTCGAGTAAACAAATTTTCCTAATCTTTCTGTTCAAGCGCCATCTAC”: the binding signal is 0.959 RPM ratio (pull-down/input).
For the sequence “GATGATTGTTCTCCCAGCTGATGAATTAAAACATTCGAGTAAACAAATTTTCCTAATCTTTCTGTTCAAGCGCCATCTAC”, the binding signal was 1.4 RPM ratio (pull-down/input).
For the sequence “GATGATTGTTCTCCCAGCTGATGAATTGACATAATCGAGTAAACAAATTTTCCTAATCTTTCTGTTCAAGCGCCATCTAC”, the binding signal was 1.63 RPM ratio (pull-down/input).
To “GATGATTGTTCTCCCAGCTGATGAATTGTGCCTATCGAGTAAACAAATTTTCCTAATCTTTCTGTTCAAGCGCCATCTAC” belongs 1.09 RPM ratio (pull-down/input).
For the sequence “GATGATTGTTCTCCCAGCTGATGAATTTGCTGTATCGAGTAAACAAATTTTCCTAATCTTTCTGTTCAAGCGCCATCTAC”, the binding signal was 1.16 RPM ratio (pull-down/input).
To “GATGATTGTTCTCCCAGCTGATGAATTGGTTTGGTCGAGTAAACAAATTTTCCTAATCTTTCTGTTCAAGCGCCATCTAC” belongs 0.947 RPM ratio (pull-down/input).
For “GATGATTGTTCTCCCAGCTGATGAATTGTTGGTATCGAGTAAACAAATTTTCCTAATCTTTCTGTTCAAGCGCCATCTAC”, the binding signal is 1.92 RPM ratio (pull-down/input).
Turning to “GATGATTGTTCTCCCAGCTGATGAATTGTTGCACTCGAGTAAACAAATTTTCCTAATCTTTCTGTTCAAGCGCCATCTAC”, the binding signal was 1.76 RPM ratio (pull-down/input).
With “GATGATTGTTCTCCCAGCTGATGAATTTGCCACCTCGAGTAAACAAATTTTCCTAATCTTTCTGTTCAAGCGCCATCTAC”, the binding signal is 0.982 RPM ratio (pull-down/input).
As to “GATGATTGTTCTCCCAGCTGATGAATTCGTATTTTCGAGTAAACAAATTTTCCTAATCTTTCTGTTCAAGCGCCATCTAC”, the binding signal is 1.67 RPM ratio (pull-down/input).
Consider “GATGATTGTTCTCCCAGCTGATGAATTGATGCAATCGAGTAAACAAATTTTCCTAATCTTTCTGTTCAAGCGCCATCTAC”, for which the binding signal is 1.96 RPM ratio (pull-down/input).
Take “GATGATTGTTCTCCCAGCTGATGAATTGCAAAAATCGAGTAAACAAATTTTCCTAATCTTTCTGTTCAAGCGCCATCTAC”: the binding signal is 1.55 RPM ratio (pull-down/input).
To “GATGATTGTTCTCCCAGCTGATGAATTGTTGTCTTCGAGTAAACAAATTTTCCTAATCTTTCTGTTCAAGCGCCATCTAC” belongs 2.29 RPM ratio (pull-down/input); to “GATGATTGTTCTCCCAGCTGATGAATTTTCACAATCGAGTAAACAAATTTTCCTAATCTTTCTGTTCAAGCGCCATCTAC”, 1.29 RPM ratio (pull-down/input); to “GATGATTGTTCTCCCAGCTGATGAATTTGTATCATCGAGTAAACAAATTTTCCTAATCTTTCTGTTCAAGCGCCATCTAC”, 1.51 RPM ratio (pull-down/input).
In the case of “GATGATTGTTCTCCCAGCTGATGAATTGTTAGTATCGAGTAAACAAATTTTCCTAATCTTTCTGTTCAAGCGCCATCTAC” it was 1.76 RPM ratio (pull-down/input).
On to “GATGATTGTTCTCCCAGCTGATGAATTTCTTTATTCGAGTAAACAAATTTTCCTAATCTTTCTGTTCAAGCGCCATCTAC”, for which the binding signal was 0.979 RPM ratio (pull-down/input).
On to “GATGATTGTTCTCCCAGCTGATGAATTATTTACGTCGAGTAAACAAATTTTCCTAATCTTTCTGTTCAAGCGCCATCTAC”, for which the binding signal was 2.19 RPM ratio (pull-down/input).
In the case of “GATGATTGTTCTCCCAGCTGATGAATTGGTGGTGTCGAGTAAACAAATTTTCCTAATCTTTCTGTTCAAGCGCCATCTAC” it was 0.948 RPM ratio (pull-down/input); in that of “GATGATTGTTCTCCCAGCTGATGAATTGATGTGTTCGAGTAAACAAATTTTCCTAATCTTTCTGTTCAAGCGCCATCTAC”, 1.5 RPM ratio (pull-down/input).
